# Results filed as inconclusive are left out. A call without a number means that no potency is given here. Calls of active or inactive are those of the source. Calls follow the shape of the dose curve; as a rule, active = well fitted curve in the direction sought with a large enough effect; inconclusive = small, poorly fitted or top-dose-only effect, or another doubt; inactive = no such curve, though single readings can be large; an effect the other way counts as inactive or inconclusive.
# Experiments:
# [1] = qHTS of pediatric cancer cell lines to identify multiple opportunities for drug repurposing: Primary screen for BT-37 cells (AID 1347094); also: potency is read from the fitted curve at half-maximal effect
# How it was run: (§1)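 Viability was measured as metabolically active cells after 48 hours of treatment, read by CellTiter-Glo luminescence. Compounds were tested at multiple final concentrations, giving concentration-response curves.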
# [2] = qHTS of pediatric cancer cell lines to identify multiple opportunities for drug repurposing: Primary screen for NB-EBc1 cells (AID 1347095); also: potency is read from the fitted curve at half-maximal effect
# How it was run: as §1
# [3] = qHTS of pediatric cancer cell lines to identify multiple opportunities for drug repurposing: Primary screen for U-2 OS cells (AID 1347096); also: nearly all actives have a fitted effect of over 50% in size; also: potency is read from the fitted curve at half-maximal effect
# How it was run: (§2)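 Viability after 48 h compound treatment at 37C, 500-1,000 cells/well, read as ATP luminescence with CellTiter-Glo. Primary screens used 11-point (MIPE, 0.78 nM-46 µM) or 8-point (NPC, 0.59 nM-46 µM) final concentrations; follow-up screens used 11-point dilutions.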
# [4] = qHTS of pediatric cancer cell lines to identify multiple opportunities for drug repurposing: Primary screen for Saos-2 cells (AID 1347097); also: nearly all actives have a fitted effect of over 40% in size; also: potency is read from the fitted curve at half-maximal effect
# How it was run: as §1
# [5] = qHTS of pediatric cancer cell lines to identify multiple opportunities for drug repurposing: Primary screen for SK-N-SH cells (AID 1347098); also: nearly all actives have a fitted effect of over 65% in size; also: potency is read from the fitted curve at half-maximal effect
# How it was run: (§3)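 Cells (500-1,000/well) rested 5 h, then received compounds for 48 h; metabolically active cells were measured by CellTiter-Glo luminescence. Final concentrations spanned up to 46 µM (MIPE, 11-point) or 0.59 nM-46 µM (NPC, 8-point) in primary screens, 11-point in follow-ups.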
# [6] = qHTS of pediatric cancer cell lines to identify multiple opportunities for drug repurposing: Primary screen for NB1643 cells (AID 1347099); also: nearly all actives have a fitted effect of over 50% in size; also: potency is read from the fitted curve at half-maximal effect
# How it was run: as §1
# [7] = qHTS of pediatric cancer cell lines to identify multiple opportunities for drug repurposing: Primary screen for LAN-5 cells (AID 1347100); also: potency is read from the fitted curve at half-maximal effect
# How it was run: as §2
# [8] = qHTS of pediatric cancer cell lines to identify multiple opportunities for drug repurposing: Primary screen for BT-12 cells (AID 1347101); also: nearly all actives have a fitted effect of over 25% in size; also: potency is read from the fitted curve at half-maximal effect
# How it was run: as §3
# [9] = qHTS of pediatric cancer cell lines to identify multiple opportunities for drug repurposing: Primary screen for RD cells (AID 1347104); also: nearly all actives have a fitted effect of over 55% in size; also: potency is read from the fitted curve at half-maximal effect
# How it was run: as §1
# [10] = qHTS of pediatric cancer cell lines to identify multiple opportunities for drug repurposing: Primary screen for MG 63 (6-TG R) cells (AID 1347105); also: nearly all actives have a fitted effect of over 50% in size; also: potency is read from the fitted curve at half-maximal effect
# How it was run: as §1
# [11] = qHTS of pediatric cancer cell lines to identify multiple opportunities for drug repurposing: Primary screen for control Hh wild type fibroblast cells (AID 1347106);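 also: series mostly up to about 46 µM; a drop in luminescence marks cytotoxicity and a rise apparent proliferation; nearly all actives have a fitted effect of over 55% in size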
# How it was run: as §2
# [12] = qHTS of pediatric cancer cell lines to identify multiple opportunities for drug repurposing: Primary screen for Rh30 cells (AID 1347107); also: series mostly up to about 46 µM; nearly all actives have a fitted effect of over 75% in size
# How it was run: as §2
# [13] = qHTS of pediatric cancer cell lines to identify multiple opportunities for drug repurposing: Primary screen for Rh41 cells (AID 1347108); also: nearly all actives have a fitted effect of over 70% in size; also: potency is read from the fitted curve at half-maximal effect
# How it was run: as §1
# [14] = qHTS of pediatric cancer cell lines to identify multiple opportunities for drug repurposing: Confirmatory screen for NB1643 cells (AID 1347109); also: nearly all actives have a fitted effect of over 45% in size; also: potency is read from the fitted curve at half-maximal effect
# How it was run: as §2
# [15] = qHTS of pediatric cancer cell lines to identify multiple opportunities for drug repurposing: Confirmatory screen for SK-N-MC cells (AID 1347111);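 also: potency is read from the fitted curve at half-maximal effect; cells exposed to compound for 48 h before the readout; nearly all actives have a fitted effect of over 70% in size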
# How it was run: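 SK-N-MC cells at 500-1,000 cells/well in growth media were pre-incubated 5 h, then exposed to compounds at 11-point dilutions for 48 h at 37 degrees C, 5% CO2. Viability was read as CellTiter-Glo luminescence.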
# [16] = qHTS of pediatric cancer cell lines to identify multiple opportunities for drug repurposing: Primary screen for Rh18 cells (AID 1347102); also: nearly all actives have a fitted effect of over 65% in size; also: potency is read from the fitted curve at half-maximal effect
# How it was run: as §2
# [17] = qHTS of pediatric cancer cell lines to identify multiple opportunities for drug repurposing: Primary screen for OHS-50 cells (AID 1347103); also: nearly all actives have a fitted effect of over 40% in size; also: potency is read from the fitted curve at half-maximal effect
# How it was run: as §3
# [18] = qHTS of pediatric cancer cell lines to identify multiple opportunities for drug repurposing: Confirmatory screen for LAN-5 cells (AID 1347113); also: nearly all actives have a fitted effect of over 65% in size; also: potency is read from the fitted curve at half-maximal effect
# How it was run: as §2
SMILES,Potency [1],Potency [2],Potency [3],Potency [4],Potency [5],Potency [6],Potency [7],Potency [8],Potency [9],Potency [10],Potency [11],Potency [12],Potency [13],Potency [14],Potency [15],Potency [16],Potency [17],Potency [18]
C=C(C)[C@@H]1CC[C@]2(C)CC[C@]3(C)[C@H](CC[C@@H]4[C@@]5(C)CC[C@H](O)C(C)(C)[C@H]5CC[C@]43C)[C@@H]12,inactive,inactive,inactive,inactive,inactive,inactive,inactive,inactive,inactive,inactive,inactive,inactive,inactive,–,–,–,–,–
NC(=O)Nc1cc(-c2ccc(CN3CCOCC3)cc2)sc1C(N)=O,21.7 µM (active),0.235 µM (active),18.7 µM (active),2.35 µM (active),1.36 µM (active),0.0296 µM (active),0.0332 µM (active),24.3 µM (active),8.33 µM (active),11.8 µM (active),inactive,–,7.43 µM (active),0.414 µM (active),0.657 µM (active),–,–,–
CCC[C@H]1C[C@H](C(=O)N[C@@H]([C@@H]2O[C@@H](SC)[C@@H](O)[C@@H](O)[C@@H]2O)[C@H](C)Cl)N(C)C1,inactive,inactive,inactive,inactive,inactive,inactive,inactive,inactive,inactive,inactive,inactive,–,inactive,–,–,inactive,inactive,–
COc1cc(C)c(Sc2cnc(NC(=O)c3ccc(CNC(C)C(C)(C)C)cc3)s2)cc1C(=O)N1CCN(C(C)=O)CC1 (centres undefined),7.69 µM (active),0.743 µM (active),inactive,inactive,4.82 µM (active),3.72 µM (active),1.66 µM (active),19.3 µM (active),14.8 µM (active),14.8 µM (active),–,–,7.43 µM (active),–,–,14.8 µM (active),–,–
CCOC(=O)C=C[C@H](C[C@@H]1CCNC1=O)NC(=O)[C@@H](CC(=O)[C@@H](NC(=O)c1cc(C)on1)C(C)C)Cc1ccc(F)cc1,inactive,inactive,inactive,inactive,inactive,inactive,inactive,inactive,inactive,inactive,inactive,inactive,–,–,–,inactive,inactive,–
c1coc(CNc2ncnc3nc[nH]c23)c1,inactive,inactive,inactive,inactive,inactive,inactive,inactive,inactive,inactive,inactive,inactive,inactive,inactive,–,–,inactive,inactive,–
CC1=C(C(=O)Nc2cc3cn[nH]c3cc2F)C(c2ccc(Cl)cc2F)N=C(c2ccnc(Cl)c2)N1 (centres undefined),24.3 µM (active),10.5 µM (active),inactive,5.9 µM (active),19.2 µM (active),–,9.35 µM (active),–,inactive,–,inactive,inactive,–,–,–,–,–,–
Nc1nc2c(c(=O)[nH]1)N(C=O)[C@H](CNc1ccc(C(=O)N[C@@H](CCC(=O)O)C(=O)O)cc1)CN2,9.68 µM (active),inactive,inactive,inactive,inactive,–,10.5 µM (active),10.9 µM (active),–,inactive,inactive,inactive,inactive,inactive,10.4 µM (active),–,27.3 µM (active),inactive
Cn1c(Nc2ccc(C(F)(F)F)cc2)nc2cc(Oc3ccnc(-c4ncc(C(F)(F)F)[nH]4)c3)ccc21,2.43 µM (active),14.8 µM (active),14.8 µM (active),2.96 µM (active),7.64 µM (active),11.8 µM (active),10.5 µM (active),8.63 µM (active),4.18 µM (active),–,–,–,–,20.8 µM (active),7.37 µM (active),–,–,18.5 µM (active)
C[C@H](CCC(=O)O)[C@H]1CC[C@H]2[C@@H]3[C@H](O)C[C@@H]4C[C@H](O)CC[C@]4(C)[C@@H]3CC[C@]12C,inactive,inactive,inactive,inactive,inactive,–,inactive,inactive,inactive,inactive,inactive,inactive,inactive,–,–,–,inactive,–
CC(=O)OCC(=O)[C@@]12N=C(C)O[C@H]1C[C@H]1[C@@H]3CCC4=CC(=O)C=C[C@]4(C)[C@@H]3[C@@H](O)C[C@@]12C,inactive,inactive,inactive,inactive,inactive,–,inactive,inactive,inactive,inactive,inactive,inactive,inactive,–,–,inactive,inactive,–
C=C[C@@H]1CN2CCC1C[C@H]2[C@H](O)c1ccnc2ccc(OC)cc12 (some centres undefined),inactive,inactive,inactive,inactive,inactive,–,–,inactive,inactive,inactive,inactive,–,inactive,–,–,inactive,–,–
CC(=O)N[C@@H]1[C@H](O[C@@H]2c3ccc(c(Cl)c3)Oc3cc4cc(c3O[C@H]3O[C@H](CO)[C@@H](O)[C@H](O)[C@H]3NC(=O)CCCCCCCC(C)C)Oc3ccc(cc3Cl)C[C@H]3NC(=O)[C@H](N)c5ccc(O)c(c5)Oc5cc(O)cc(c5)[C@H](NC3=O)C(=O)N[C@H]4C(=O)N[C@H]3C(=O)N[C@@H]2C(=O)N[C@@H](C(=O)O)c2cc(O)cc(O[C@H]4O[C@H](CO)[C@@H](O)[C@H](O)[C@H]4O)c2-c2cc3ccc2O)O[C@H](CO)[C@@H](O)[C@@H]1O,inactive,inactive,inactive,inactive,inactive,inactive,–,inactive,inactive,inactive,inactive,inactive,inactive,–,–,inactive,–,–
